Screens: PubChem, The Scripps Research Institute Molecular Screening Center
SRC3 inh – inhibitors of human steroid receptor coactivator 3 (SRC3); Q9Y6Q9; HEK293 GAL4-SRC3 luciferase reporter, luminescence; inhibition, % at 3.6 µM; 0.17% of 360,000 active;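 active means inhibition above a per-campaign cutoff, the mean of all compounds plus 3 SD, cut at about 60% in these data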;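 further: 0% = DMSO-treated cells and 100% = gossypol-treated cells at 36 µM; higher means less SRC3-driven luciferase light from the GAL4 reporter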
NCOA1 inh – inhibits human SRC1 coactivator; Q15788; HEK293 GAL4-SRC1 luciferase reporter, luminescence; inhibition, % at 3.6 µM; 0.12% of 360,000 active; AID 588354;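 active means inhibition above the campaign mean plus 3 SD, with each screening campaign given its own cutoff, cut at about 60% in these data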;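 further: 0% = DMSO treated cells and 100% = gossypol at 36 µM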
SRC2 inh – inhibits human steroid receptor coactivator 2. 0.17% of 370,000 active. HEK293 GAL4-SRC2 luciferase reporter, luminescence. Q15596. inhibition, % at 9 µM. AID 651957;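 active means inhibition above the mean inhibition of all tested compounds plus 3 SD, set per campaign, cut at about 52% in these data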;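 further: 0% = DMSO treated cells and 100% = cells given Gossypol at 36 µM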
LRH-1 inv ag – suppresses constitutive activity of human LRH-1; O00482; HEK293T StAR-luciferase reporter, LRH-1 transfected, 24 h; inhibition, % at 3.6 µM; 0.13% of 360,000 active; AID 602396;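 active means inhibition above the mean inhibition of all tested compounds plus 3 SD, cut at about 73% in these data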;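 further: 0% = DMSO wells and 100% = reporter-only cells lacking LRH-1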
NR2F2 inh – blocks human COUP-TFII nuclear receptor; HEK293T NGFI-A luciferase reporter, luminescence; 0.7% of 370,000 active; AID 686940; inhibition, % at 8.6 µM;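 active means inhibition above a per-plate cutoff, mean inhibition of test wells between control levels plus 3 SD, cut at about 38% in these data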;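 further: cells cotransfected with COUP-TFII expression vector driving the NGFI-A reporter; 0% = median of COUP-TF2 test wells and 100% = reporter-only cells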
Target sequence (P24468 whole entry, looked up): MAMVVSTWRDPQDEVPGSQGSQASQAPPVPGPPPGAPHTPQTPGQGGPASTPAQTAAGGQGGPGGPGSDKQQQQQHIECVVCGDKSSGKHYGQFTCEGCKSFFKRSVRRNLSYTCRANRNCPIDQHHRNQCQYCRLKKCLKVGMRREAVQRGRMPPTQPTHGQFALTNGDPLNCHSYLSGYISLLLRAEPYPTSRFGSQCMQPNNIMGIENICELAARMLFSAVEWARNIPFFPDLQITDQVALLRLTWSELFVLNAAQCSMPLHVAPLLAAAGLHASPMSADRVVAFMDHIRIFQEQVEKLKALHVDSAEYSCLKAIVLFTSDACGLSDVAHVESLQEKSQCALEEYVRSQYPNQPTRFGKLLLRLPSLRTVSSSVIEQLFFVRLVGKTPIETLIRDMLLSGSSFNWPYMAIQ
GalR3 antagonist – human GalR3 antagonism; O60755; HEK293 GalR3-CNG cAMP membrane potential fluorescence; galR3 body fused to GalR1 C-terminus; inhibition, % at 3 µM; 0.44% of 360,000 active; AID 651719;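 active means inhibition above the screen-wide average plus 3 SD, cut at about 13% in these data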;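 further: forskolin and galanin both at EC90 stimulate the cells; cAMP rise reported by CNG channel membrane potential dye signal; 0% = forskolin plus galanin with DMSO and 100% = forskolin alone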
Target sequence (O60755 1-299 limits assumed): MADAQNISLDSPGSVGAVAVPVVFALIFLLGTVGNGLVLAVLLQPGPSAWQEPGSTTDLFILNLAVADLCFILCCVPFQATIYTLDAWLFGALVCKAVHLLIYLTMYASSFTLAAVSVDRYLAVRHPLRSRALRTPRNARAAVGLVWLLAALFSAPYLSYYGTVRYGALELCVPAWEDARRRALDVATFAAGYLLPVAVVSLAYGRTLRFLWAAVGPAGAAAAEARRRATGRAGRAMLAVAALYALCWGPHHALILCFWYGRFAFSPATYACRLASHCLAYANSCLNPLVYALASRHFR
GalR3 conf – GalR3 (human) antagonism, confirmation | shares compounds with GalR3 antagonist | HEK293 GalR3 CNG cAMP biosensor, membrane potential fluorescence; galR3 fused to GalR1 carboxy tail; challenged with forskolin and galanin at EC90 | inhibition, % at 3 µM | 59% of 1,600 active | AID 652245;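 active means inhibition above the primary screen's cutoff, the mean inhibition of all screened compounds plus 3 SD, cut at about 13% in these data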;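 further: 0% = forskolin plus galanin and 100% = forskolin alone with DMSO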
CNG parental – parental cell agonism counter-screen for GalR3 antagonists; activation, % at 3 µM; HEK293-CNG parental cells, cAMP membrane potential fluorescence; normalised: DMSO wells 0%, forskolin wells 100%; shares compounds with GalR3 antagonist; 10% of 1,600 active; AID 652268; in the data active means activation above about 1.3%
Gal4-VP16 ctr – counter-screen for COUP-TFII antagonists: inhibitors of VP16; shares compounds with NR2F2 inh; 25% of 2,500 active; HEK293 Gal4-VP16 luciferase reporter, luminescence; inhibition, % at 8.5 µM; in the data active means inhibition above about 13%
NR2F2 inh conf – confirmation of human COUP-TFII (NR2F2) inhibitors. shares compounds with NR2F2 inh. HEK293 NGFI-A luciferase reporter, luminescence. inhibition, % at 8.5 µM. 45% of 2,500 active. AID 687008;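 active means mean inhibition over three repeats above a set limit taken from the earlier primary screen, cut at about 38% in these data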;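 further: 100% = cells given the luciferase reporter alone without the COUP-TF2 vector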
The depositor's hits bear a star; / = no result given. Rows were chosen to be rich in hits. Some 1.1% of all compounds tested hit in one or more screens of this group.

SMILES	SRC3 inh	NCOA1 inh	SRC2 inh	LRH-1 inv ag	NR2F2 inh	GalR3 antagonist	GalR3 conf	CNG parental	Gal4-VP16 ctr	NR2F2 inh conf
COC(=O)[C@]1(C#N)CC(=O)N(Cc2ccc(Cl)cc2)[C@@H]1c1ccccc1	/	/	6.0	/	-3.8	/	/	/	/	/
COCC(C)n1c(-c2ccc3c(c2)NC(=O)CO3)csc1=Nc1ccc(OC(F)F)cc1 (stereo not drawn)	23.5	20.4	28.1	39.2	48.3*	30.6*	92.1*	-1.3	16.0*	56.2*
Cc1ccccc1OCCCCn1cnc2ccccc21	-10.5	11.8	7.0	19.8	38.9*	76.7*	18.9*	-0.8	-15.7	17.2
COc1ccc(CNC(=O)c2cccc3c(-c4cccnc4)coc23)cc1OC	31.4	32.4	10.7	53.1	81.6*	88.7*	106.0*	-0.5	3.9	74.7*
Cc1ccc(S(=O)(=O)Nc2ccccc2C(=O)Nc2nc(-c3ccc(F)cc3)cs2)cc1	58.2	35.6	36.6	52.6	66.4*	90.1*	114.1*	-1.0	0.1	37.3
CCN1CCN(CCOc2ccc(Cl)cc2)CC1	2.9	-5.7	-33.7	3.7	-24.9	-4.4	/	/	/	/
COC(=O)[C@@H]1[C@H](O[Si](C)(C)C(C)(C)C)C2OC2C[C@H]1S(=O)(=O)c1ccccc1 (stereo partly drawn)	/	/	/	/	13.3	/	/	/	/	/
O=C(NCCc1ccccn1)c1ccc2c(c1)ncn2C1CCCCC1	/	/	-31.4	/	-26.6	/	/	/	/	/
O=C(c1cc(Cl)cc(Cl)c1)N1CCC(Oc2cccnc2)CC1	/	/	-4.0	/	23.0	/	/	/	/	/
O=C(CSc1ccccc1)NC1CCCCN(Cc2cccc(Cl)c2)C1=O (stereo not drawn)	/	/	-12.0	/	13.2	/	/	/	/	/
O=C(Nc1ccc(N2CCN(C(=O)c3ccccc3)CC2)c(Cl)c1)c1ccco1	12.2	7.6	8.6	2.6	15.9	-0.2	/	/	/	/
COc1ccc(-c2oc3ccc(N4CCOCC4)cc3c2C#CCO)cc1	46.8	32.0	11.2	55.6	71.4*	57.3*	29.6*	-0.6	5.0	53.4*
CCCCCCn1c2c(c(=N)c3c1CCC3)CCC2	75.2*	66.9*	-7.5	92.0*	78.3*	35.0*	21.2*	0.3	12.9	69.9*
O=C(CN1CCC(c2nc3ccccc3s2)CC1)NCc1cccs1	17.5	12.0	6.0	28.4	52.9*	78.2*	75.8*	1.8*	-5.1	31.2
CN(C)S(=O)(=O)c1cccc(CSCc2cccc(S(=O)(=O)N(C)C)c2)c1	33.6	31.7	0.6	41.8	56.8*	77.9*	86.8*	0.2	7.2	56.1*
Cc1ccc(S(=O)(=O)NCc2ccncc2)cc1C	18.9	-5.1	8.0	29.7	60.1*	87.8*	104.9*	-0.5	14.8*	57.0*
CCOC(=O)c1[nH]c2c(c1C)C(=O)CC(c1ccc(OC)c(OC)c1)C2 (stereo not drawn)	11.9	9.6	-29.8	2.5	10.7	1.3	/	/	/	/
Cc1cccc(C)c1NC(=O)N1CCN(c2nc3ccccc3s2)CC1	28.3	14.6	12.2	8.0	47.9*	39.3*	2.4	-0.4	-14.1	26.1
COC(=O)[C@]12C[C@H](CC(=O)N3CCCC3)C(=O)N(CCC3=CCCCC3)C1=C[C@H](C(C)C)O[C@@H]2C1CC1	/	/	33.5	/	-7.7	/	/	/	/	/
CCCCCCCCCn1ccc(=N)cc1	68.4*	52.5	30.9	83.9*	76.9*	95.6*	109.5*	0.2	21.8*	82.3*
CCN1CCN(S(=O)(=O)c2cc(OCC(=O)NC3CCCCC3)c(C)cc2Cl)CC1	30.2	32.6	6.2	27.0	45.7*	24.8*	55.4*	0.1	9.1	36.6
CCn1c(=O)n(CC(=O)N2CCN(C(C)=O)CC2)c(=O)c2ccccc21	/	/	-21.6	/	-5.8	/	/	/	/	/
O=C(Cn1nc(-c2ccccc2)c2ccccc21)Oc1ccccc1	/	/	/	/	14.1	/	/	/	/	/
CCOC(=O)c1sc(-c2ccc(C)cc2)c(C#N)c1C	2.0	7.4	3.6	-6.4	-10.8	-6.2	/	/	/	/
CCOc1ccc(-n2c(-c3ccccc3)c[n+]3c2CCCCC3)cc1	37.4	21.4	20.5	63.4	66.9*	51.4*	77.6*	0.8	8.3	48.7*
SMILES	SRC3 inh	NCOA1 inh	SRC2 inh	LRH-1 inv ag	NR2F2 inh	GalR3 antagonist	GalR3 conf	CNG parental	Gal4-VP16 ctr	NR2F2 inh conf
COc1ccc(NC(=O)C2CCN(S(=O)(=O)c3ccc4c(c3)NC(=O)C(C)S4)CC2)cc1 (stereo not drawn)	-16.4	6.2	13.9	3.0	14.3	0.9	/	/	/	/
O=S(=O)(NCC1CCCO1)c1ccc(-c2ccc(S(=O)(=O)NCC3CCCO3)cc2)cc1 (stereo not drawn)	32.9	18.9	22.0	45.6	67.5*	96.7*	106.4*	-0.5	6.0	64.5*
CC1CCN(C(=O)c2[nH]cnc2C(=O)NCc2ccccc2)CC1	-6.2	-5.3	-2.4	-1.8	-21.0	/	11.4	0.1	/	/
CCN1/C(=C/c2ccc3cc(C)cc(C)c3[n+]2CC)Sc2cc(C)ccc21	43.7	24.5	-47.3	66.5	65.8*	48.5*	57.7*	9.7*	23.0*	69.0*
CCCOC(=O)c1ccc(OCC(O)Cn2c(C)nc3ccccc32)cc1 (stereo not drawn)	10.1	16.2	22.0	22.6	39.2*	105.2*	122.6*	-0.3	-42.6	30.2
CC1CCCN(S(=O)(=O)c2cc(C(=O)NCCc3ccc(S(N)(=O)=O)cc3)ccc2Cl)C1 (stereo not drawn)	19.8	6.7	31.5	33.0	63.9*	75.4*	15.2*	-0.8	7.4	39.0*
CNc1ccccc1C(C)(C)c1cc(-c2ccc(F)cc2)no1	26.4	11.0	0.8	16.9	44.6*	48.8*	68.6*	-0.4	1.9	31.2
CCN1/C(=C/c2ccc3cccc(C)c3[n+]2CC)Sc2ccccc21	52.8	42.5	-6.0	69.3	74.3*	48.7*	45.0*	10.1*	19.0*	65.8*
C=CC[C@@]1(c2ccc(Br)cc2OC)Oc2ccccc2-c2nccnc21	/	/	12.7	/	2.2	/	/	/	/	/
Cc1sc2ncnc(NCC3COc4ccccc4O3)c2c1C (stereo not drawn)	30.0	25.6	23.7	42.1	76.0*	100.2*	105.1*	0.3	-3.5	61.6*
